According to ChEMBL document CHEMBL1157539, “Thousands of chemical starting points for antimalarial lead identification” (Nature, 2010):
Over roughly 13,000 compounds, “IFI” has its median near 4; the highest 2% begin near 17. Shown is part of a subset that was picked to be rich in the highest values.

Experiment: GSK_TCMDC: Inhibition Frequency Index (IFI). The number of non-kinase HTS assays where a compound showed > 50 % inhibition, expressed as a percentage of the number of such assays in which the compound was tested
Type: functional

SMILES | IFI [%]
c1ccc(Oc2ccc(Nc3ccnc(Nc4cccc(CNCCCN5CCOCC5)c4)n3)cc2)cc1 | 7.41
O=C(/C=C/c1ccc(Cl)c(Cl)c1)NCCCCCCN1CCCN(C(=O)Nc2cccc(C(F)(F)F)c2)CC1 | 8.26
CN(C)CC(=O)Nc1ccc(Nc2nccc(NCC(O)c3ccccc3)n2)cc1 (stereo not drawn) | 2.94
CC(C)COc1ccc(Cl)cc1Cc1ccc(-c2nc3ccc(Br)cc3[nH]2)o1 | 19.8
CCn1c(C(C)C)cc2c3c(N)nc(N)nc3ccc21 | 2.88
CC(C)(C)C(=O)Nc1ccc(N2CCN(C(c3ccccc3)c3ccccc3)CC2)c(Cl)c1 | 3.51
Cc1ccc(NC(=O)Nc2ccc(Cl)cc2)cc1-c1ccc(C(=O)Nc2ccncc2)cc1 | 21.1
O=S(=O)(Nc1cccc(CCN2CCC(N3CCCCC3)CC2)c1)c1cccc2ccccc12 | 8.06
O=C(/C=C/c1ccc(Cl)c(Cl)c1)N1CCN(C(=O)Nc2ccc(F)c(Cl)c2)CC1 | 15.2
CC(C)CNCc1ccc(-c2cccc(CNc3ccc4ncccc4c3)c2)cc1 | 8.51
CC(C)NCc1ccc(-c2ccc(NC(=O)c3cccc(C#N)c3)cc2)cc1 | 8.16
CC(Cc1ccc(COc2ccc(CC(CO)NCCc3cccc(Cl)c3)cc2)cc1)NCCc1cccc(Cl)c1 (stereo not drawn) | 16.6
Fc1cccc(C=NN=c2cc[nH]c3ccc(C(F)(F)F)cc23)c1 | 0
COc1cccc(-c2csc(C(=O)NCC3CCN(Cc4ccc(C(C)C)cc4)C3)c2)c1 (stereo not drawn) | 8
Cc1ccc(Nc2nccc(NCC(O)c3ccc(C(F)(F)F)cc3)n2)cc1 (stereo not drawn) | 9.18
Cn1ncc2ccc(Nc3nccc(-c4ccc5c(c4)c(N)nn5C)n3)cc21 | 17.8
NC[C@H](CC1CCCCC1)NC(=O)c1ccc(-c2ccnc3[nH]ccc23)s1 | 22.2
CCOC(=O)C(CO)NC(=O)c1ccc([N+](=O)[O-])o1 (stereo not drawn) | 1.41
COc1cc(NCCCNCC2c3ccccc3Oc3ccccc32)nc2ccccc12 | 20.8
Cc1ccccc1CN1CCCN(Cc2ccc(C(=O)Nc3ccc(C(C)(C)C)cc3)cc2)CC1 | 18.4
Nc1nccc2ccc(-c3ccc(OCc4ccccc4)cc3)cc12 | 19.1
Cc1cccc(Nc2nc(N[C@@H]3CCCNC3)nc3cc[nH]c(=O)c23)c1 | 16.7

SMILES | IFI [%]
Cc1cc(-c2cc(Cl)ccc2Cl)no1 | 0
COc1ccc(CCNCCCCCCNCCc2ccc(OC)c(OC)c2Cl)c(Cl)c1OC | 2.94
Clc1ccc(CNCCCCCCNCc2ccc(Cl)cc2)cc1 | 11.3
C=CCc1ccc(C[C@H](NC(=O)OC(C)(C)C)C(=O)OC)cc1 | 18.9
CCN(CCCN1CCCCC1)c1cc(C)nc(Nc2ccc(Cl)cc2C)n1 | 5
OC(c1cc(C(F)(F)F)nc2c(F)cccc12)C1CCCCN1 (stereo not drawn) | 0
Cc1ccc(NC(=O)c2ccc(Cl)c(Cl)c2)cc1-c1ccc(C(=O)Nc2ccncc2)cc1 | 8.82
COc1ccc(C(=O)NC(Nc2ccc([N+](=O)[O-])cc2)C(Cl)(Cl)Cl)cc1 (stereo not drawn) | 13.4
COc1ccc(Nc2nccc(-c3ccc4c(-c5ccsc5)cnc(N)c4c3)n2)cc1 | 2.13
COc1cc(NCCCNCc2cn(S(=O)(=O)c3ccccc3)c3ccccc23)nc2ccccc12 | 8.96
CN(C)c1cccc2c(S(=O)(=O)Nc3cccc(CCN4CCC(N5CCCCC5)CC4)c3)cccc12 | 18
CC(C)CNCc1cccc(-c2ccc(CN(CCCN3CCN(C)CC3)C(=O)/C=C/c3ccccc3)cc2)c1 | 5.15
Cc1ccc(C)c(NC(=O)Nc2ccc(C)c(-c3ccc(C(=O)Nc4ccncc4)cc3)c2)c1 | 14.1
CC(C)COc1ccc(Cl)cc1Cc1ccc(-c2nc3ccc(Cl)cc3[nH]2)o1 | 19.1
CC(C)COc1ccc(Cl)cc1Cc1ccc(-c2nc3ccc(F)c(F)c3[nH]2)o1 | 11.3
Cc1ccc(NC(=O)Nc2ccc(Cl)cc2)cc1-c1cccc(C(=O)Nc2ccc(F)cc2)c1 | 15.9
O=c1[nH]ccc2nc(N[C@@H]3CCNC3)nc(Nc3cc(Cl)cc(Cl)c3)c12 | 16.7
NCc1cccc(-c2ccc3ccnc(N)c3c2)c1 | 2.86
CC(C)COc1ccc(Cl)cc1Cc1ccc(-c2nc3ccc(F)cc3[nH]2)o1 | 15.5
CCN(CC)CCOc1ccc(C(O)(C#CC(O)(c2ccc(OCCN(CC)CC)cc2)c2ccc([N+](=O)[O-])cc2)c2ccc([N+](=O)[O-])cc2)cc1 (stereo not drawn) | 5.84
Cc1ccc(NC(=O)Nc2ccc(Cl)c(C(F)(F)F)c2)cc1-c1ccc(C(=O)NCCN2CCOCC2)cc1 | 13.2
O=C(/C=C/c1ccc(Cl)c(Cl)c1)N1CCN(C(=O)Nc2ccc(C(F)(F)F)cc2)CC1 | 22.1

SMILES | IFI [%]
Cc1ccc(NC(=O)Nc2ccc(Cl)c(C(F)(F)F)c2)cc1-c1ccc(C(=O)Nc2ccncc2)cc1 | 18.3
CC(C)c1cn2c3c(cc(C(=O)N[C@@H](Cc4ccccc4)[C@H](O)CNC4CCCCC4)cc13)N(C)S(=O)(=O)CC2 | 2.94
O=c1[nH]ccc2nc(N[C@@H]3CCNC3)nc(Nc3ccc4c(c3)S(=O)(=O)CC4)c12 | 0
Cc1cc(F)ccc1N(c1nc(-c2cc(Cl)ccc2Cl)cs1)C1CCNC1 (stereo not drawn) | 21.4
C=C[C@]1(C)C[C@@H](OC(=O)CNC[C@@H](O)CN2C[C@H](c3ccnc4ccc(OC)nc34)OC2=O)[C@@]2(C)[C@@H]3C(=O)CC[C@@]3(CC[C@@H]2C)[C@@H](C)[C@@H]1O | 1.56
Cc1cc(=O)[nH]c(-n2nc(C)cc2NC(=O)CC(c2ccccc2)c2ccccc2)n1 | 10.4
CN(C)CCCNCc1ccc(-c2ccc(F)c(Cl)c2)o1 | 6.94
CC(=O)Oc1c(Cl)c(C)nc(C)c1-c1ccc(Oc2ccc(OC(F)(F)F)cc2)cc1 | 6.35
COc1cc(NCCCCCNc2cc(Cl)nc3ccccc23)nc2ccccc12 | 15.8
C[C@H]1CN(Cc2cccc(-c3cc(CNC(=O)c4cccc(C(=O)c5ccc(Cl)c(Cl)c5)c4)ccc3F)c2)CCN1 | 18.6
Nc1nccc2ccc(-c3cccc(O)c3)cc12 | 7.14
Cc1cc(F)ccc1Nc1nc(N(C)c2ccccc2)c2cc(OCCCN(C)C)ccc2n1 | 10.8
CCCCNCc1cc(Cl)c2ccccc2c1O | 6.77
Cc1cc(C)c(CON2C(=N)N=C(N)NC2(C)C)cc1C | 3.57
Cc1cccc(Nc2nccc(NCC(O)c3cccc(C(F)(F)F)c3)n2)c1 (stereo not drawn) | 14.3
Nc1cccc(-c2ccc3ccnc(N)c3c2)c1 | 5.56
CC(Oc1cc(-n2cnc3ccc(NC(=O)CCN4CCCCC4)cc32)sc1C(N)=O)c1ccccc1Cl (stereo not drawn) | 9.35
Cc1cccc2nc(-c3ccc(-c4cccc(NC(=O)Nc5ccc(F)c(F)c5F)c4)cc3)[nH]c12 | 2.91
COc1ccc2c(=NN=C(C)c3ccccn3)cc(C)[nH]c2c1 | 4.96
CNc1nc(Nc2ccccc2C)nc2ccccc12 | 2.21
COc1ccc(S(=O)(=O)NCC2CCCN(CCCCCNC(=O)/C=C/c3ccc(Cl)c(Cl)c3)C2)cc1 (stereo not drawn) | 9.22
COc1cc(NCCCNCc2cn(Cc3cc(Br)cc(Br)c3)c3ccccc23)nc2ccccc12 | 17.4

SMILES | IFI [%]
Cc1c(Cn2nc(Cl)c(N3CCNCC3)cc2=O)cccc1NC(=O)Nc1ccc(-c2ccccc2)cc1 | 10.8
CCOc1ccc(CNCCCCCCNCc2ccc(OCC)c3ccccc23)c2ccccc12 | 15.4
CC(=O)Nc1cc(C(=O)Nc2cccc(-c3cccc(-c4nc5cccc(C)c5[nH]4)c3)c2)ccc1C | 5.88
Cc1c(Cl)cccc1S(=O)(=O)Nc1cccc(CCN2CCC(N3CCCCC3)CC2)c1 | 14.3
Cc1ccc(Nc2nccc(NCC(O)c3cccc(C)c3)n2)cc1 (stereo not drawn) | 18.4
Cc1cc(N2CC=CCC2)nc(NC(=N)Nc2ccc(Cl)cc2)n1 | 4.29
O=S(=O)(c1c(Cl)cc(Cl)cc1Cl)N1CCCCC(c2ccc(C(F)(F)F)cc2)=N1 | 1.5
CN(c1ccccc1)S(=O)(=O)c1cccc(NC(=O)c2ccc(-n3ccnc3)c([N+](=O)[O-])c2)c1 | 17.2
Nc1nccc2ccc(-c3cccc(OCc4ccccc4)c3)cc12 | 19.8
COc1ccc(O)c(-c2sc(N=C(N)N)nc2-c2ccccc2)c1 | 8.09
N=C(NCCc1c[nH]c2ccccc12)NCc1ccccc1Cl | 4.32
Cc1cc(=NN=Cc2ccc(Cl)cc2)c2cccc(C)c2[nH]1 | 1.45
CC(C)(C)c1ccc(NC(=O)c2ccc(CN3CCCN(Cc4ccc(F)cc4)CC3)cc2)cc1 | 15.6
Cc1cccc2nc(-c3ccc(-c4ccc(NC(=O)C5CCN(C)CC5)cc4)cc3)[nH]c12 | 4.24
Nc1c2c(nc3ccc(NC(=O)c4ccccc4)cc13)CCCC2 | 2.86
COc1ccc2nccc([C@@H](O)CN3CCC(NCCOc4ccc(F)cc4F)CC3)c2c1 | 1.59
Nc1nc(Nc2cccc(O)c2)nc2ccccc12 | 5.04
OC(CNc1ccnc(Nc2ccc(Cl)cc2)n1)c1cccc(C(F)(F)F)c1 (stereo not drawn) | 16.3
CC(C)(C)N1CCC(N(Cc2ccc(-c3ccc(C(F)(F)F)cc3)cc2)C(=O)Cn2c(CCc3cccc(F)c3F)nc(=O)c3cccnc32)CC1 | 16.7
Cc1ccc(Nc2nccc(NCC(O)c3cccc(C(F)(F)F)c3)n2)cc1 (stereo not drawn) | 17.9
COc1cc(C(=O)Nc2ccc(-c3nc4ccccc4[nH]3)cc2)cc(OC)c1OC | 1.4
O=S(=O)(Nc1cccc(CCN2CCCCC2CCN2CCCC2)c1)c1ccc2ccccc2c1 (stereo not drawn) | 13.1
